Among the data in PubChem BioAssay are composite z-score and z-score values, retold here.

The subject of assay [1] is Plasmodium falciparum Sir2 (PF13_0152, Sir2A). Kind of assay: pfSir2 binders on small-molecule microarrays, primary screen, biochemical, small-molecule microarray, 635 nm fluorescence (AID 1098).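 Note: score merges spot fluorescence intensity with its signal-to-noise ratio.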 Particulars: small-molecule microarray binding, fluorescence 635 nm; higher = more signal.
Assay [2] is described as follows: small-molecule microarray binders of probe aDKK1, primary screen, biochemical, biotinylated probe, 635/667 nm fluorescence (AID 1099).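 Note: score merges 667nm spot fluorescence with signal to noise across triplicate slides; reference of the scale not given here.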 Particulars: higher = more signal.
A short description of assay [3]: small-molecule microarray binders of probe aCHRDL2, primary screen, biochemical, biotinylated probe, 635/667 nm fluorescence (AID 1100). Particulars: higher = more signal.
Assay [4] in a line: splicing luciferase reporter signal modulators, primary screen, spliceosome inhibition project, cell-based, HEK293, splice +/- reporter (AID 1101).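 Note: HEK293 cells carrying a splicing-competent luciferase reporter gene; test concentration not given here.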 Particulars: luminescence, 24 h, higher = more signal, called active from +8 up or from −8 down. (In a reporter assay the amount or activity of a reporter protein is the signal.)
In assay [5] the target is Fibroblast growth factor 10 (Homo sapiens) (UniProt O15520). Kind of assay: FGF10 binders on small-molecule microarrays, primary screen, biochemical, small-molecule microarray, 635 nm fluorescence (AID 1102). Conditions: FGF10 binding, fluorescence 635 nm, higher = more signal.
Assay [6] deals with glycogen synthase kinase-3 (GSK3A per assay name; protocol says GSK3B). As to the kind of experiment: GSK3 binders on small-molecule microarrays, primary screen, biochemical, small-molecule microarray, 635 nm fluorescence, GSK3A (AID 1103). Note: the record names both GSK3A and GSK3B. Particulars: small-molecule microarray binding, fluorescence 635 nm; higher = more signal.
The target of assay [7] is Epidermal growth factor receptor (Homo sapiens) (UniProt P00533). Kind of assay: EGFR binders on small-molecule microarrays, primary screen, biochemical, small-molecule microarray, 635 nm fluorescence (AID 1104).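 Note: score merges 667 nm emission intensity with spot signal to noise over triplicate slides.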 Conditions: EGFR binding, higher = more signal.
Assay [8] deals with Follistatin-related protein 3 (Homo sapiens) (UniProt O95633). As to the kind of experiment: FSTL3 binders on small-molecule microarrays, primary screen, biochemical, small-molecule microarray, 635 nm fluorescence (AID 1105).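 Note: score merges emission near 667 nm and signal to noise per printed spot across three slides.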 Particulars: FSTL3 binding, higher = more signal.
The target in assay [9] is Dickkopf-related protein 1 (Homo sapiens) (UniProt O94907). Kind of assay: DKK1 binders on small-molecule microarrays, primary screen, biochemical, small-molecule microarray, 635 nm fluorescence scan (AID 1106).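 Note: score merges emission near 667 nm with signal to noise over three replicate slides.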 Conditions: DKK1 binding, higher = more signal.
Assay [10] has as its system Inhibin beta A chain (activin A). As to the kind of experiment: INHBA (activin A) binders on microarrays, primary screen, biochemical, small-molecule microarray, 635 nm fluorescence scan (AID 1107).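 Note: mouse activin A protein probed at 4.33 µg/mL on printed slides; score merges bound-protein fluorescence near 667 nm with spot signal-to-noise.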 Particulars: small-molecule microarray binding, higher = more signal.

The source made the active and inactive calls.

Epidermal growth factor receptor (Homo sapiens), sequence (P00533 whole entry, looked up): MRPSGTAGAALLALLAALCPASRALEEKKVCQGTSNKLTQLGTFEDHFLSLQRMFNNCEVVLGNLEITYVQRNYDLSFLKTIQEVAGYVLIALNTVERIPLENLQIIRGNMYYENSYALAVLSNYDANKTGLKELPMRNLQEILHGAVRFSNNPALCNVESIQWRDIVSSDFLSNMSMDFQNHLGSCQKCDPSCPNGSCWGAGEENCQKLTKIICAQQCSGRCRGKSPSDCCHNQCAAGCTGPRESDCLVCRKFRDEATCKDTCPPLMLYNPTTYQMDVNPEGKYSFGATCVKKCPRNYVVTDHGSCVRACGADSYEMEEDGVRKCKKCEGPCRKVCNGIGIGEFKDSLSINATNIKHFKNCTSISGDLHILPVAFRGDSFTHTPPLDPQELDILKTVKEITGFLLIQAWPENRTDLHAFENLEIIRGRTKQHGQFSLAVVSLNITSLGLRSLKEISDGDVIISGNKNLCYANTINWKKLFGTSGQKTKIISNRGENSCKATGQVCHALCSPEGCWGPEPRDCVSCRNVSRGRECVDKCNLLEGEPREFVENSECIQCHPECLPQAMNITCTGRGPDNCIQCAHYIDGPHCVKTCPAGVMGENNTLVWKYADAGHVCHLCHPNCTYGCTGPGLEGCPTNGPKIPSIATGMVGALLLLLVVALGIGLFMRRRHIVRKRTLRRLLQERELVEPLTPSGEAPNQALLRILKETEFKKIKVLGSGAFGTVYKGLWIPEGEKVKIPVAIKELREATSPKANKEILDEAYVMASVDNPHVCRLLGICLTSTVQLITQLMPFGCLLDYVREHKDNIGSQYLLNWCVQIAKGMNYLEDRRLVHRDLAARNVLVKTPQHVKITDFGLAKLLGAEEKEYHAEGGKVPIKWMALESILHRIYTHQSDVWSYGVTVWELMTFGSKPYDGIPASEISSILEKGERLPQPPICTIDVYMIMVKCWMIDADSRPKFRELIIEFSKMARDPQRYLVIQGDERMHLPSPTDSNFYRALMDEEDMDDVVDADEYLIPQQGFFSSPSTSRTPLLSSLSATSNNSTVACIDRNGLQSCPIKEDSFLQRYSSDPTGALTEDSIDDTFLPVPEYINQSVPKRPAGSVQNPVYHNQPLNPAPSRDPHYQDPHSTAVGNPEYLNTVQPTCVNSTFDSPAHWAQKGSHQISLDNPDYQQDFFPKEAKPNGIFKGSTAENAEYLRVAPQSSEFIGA
Follistatin-related protein 3 (Homo sapiens), sequence (O95633 whole entry, looked up): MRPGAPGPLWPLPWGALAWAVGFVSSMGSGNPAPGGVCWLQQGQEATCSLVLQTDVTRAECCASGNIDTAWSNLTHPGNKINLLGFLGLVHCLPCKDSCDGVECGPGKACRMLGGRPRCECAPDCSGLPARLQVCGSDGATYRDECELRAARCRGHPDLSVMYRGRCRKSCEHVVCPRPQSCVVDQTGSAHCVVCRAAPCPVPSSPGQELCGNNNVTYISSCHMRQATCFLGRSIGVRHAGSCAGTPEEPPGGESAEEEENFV
Fibroblast growth factor 10 (Homo sapiens), sequence (O15520 whole entry, looked up): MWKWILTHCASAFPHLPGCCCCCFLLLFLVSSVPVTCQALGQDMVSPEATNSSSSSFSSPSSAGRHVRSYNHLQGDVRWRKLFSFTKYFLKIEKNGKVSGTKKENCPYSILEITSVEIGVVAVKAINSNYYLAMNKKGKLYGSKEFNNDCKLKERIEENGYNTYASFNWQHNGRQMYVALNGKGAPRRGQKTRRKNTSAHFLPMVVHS
Dickkopf-related protein 1 (Homo sapiens), sequence (O94907 whole entry, looked up): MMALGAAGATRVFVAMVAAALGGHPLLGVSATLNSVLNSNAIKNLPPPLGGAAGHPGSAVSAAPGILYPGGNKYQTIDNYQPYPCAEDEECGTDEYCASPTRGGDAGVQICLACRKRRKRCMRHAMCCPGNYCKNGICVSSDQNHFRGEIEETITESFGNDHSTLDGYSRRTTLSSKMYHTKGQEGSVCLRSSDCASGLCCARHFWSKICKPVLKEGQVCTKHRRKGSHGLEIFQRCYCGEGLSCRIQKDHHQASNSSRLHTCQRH

Turning to `Cc1cc(C)c(C(O)C2C=CC3C(=O)N(c4ccccc4)C(=O)C3N2Nc2ccccc2F)c(C)c1` (stereo not given), the composite z-score was 0.622 in assay [1]; -0.134 in assay [2]; 0.706 in assay [3]; 0.119 in assay [5]; -0.574 in assay [6]; -0.396 in [7]. For the same compound, the composite z-score is -0.191 in assay [8], -0.26 in [9] and 0.72 in [10]. In addition, the z-score in assay [4] is 1.75 (inactive).

In the case of `C=CCN1C(=O)[C@]2(CCC(=O)OC(C)(C)C)N=C(c3ccc(OCCCO)cc3)O[C@@H]2c2ccccc21`, the composite z-score was 0.765 in assay [1]; 0.177 in [2]; 0.947 in [3]; -0.184 in assay [5]; 0.298 in [6]; 0.348 in [7]. Besides, the composite z-score in assay [8] came to 0.635; in assay [9] it was 0.384; in [10], 1.18. For the same compound, the z-score in [4] is -1.82 (inactive).

Turning to `COCCCNC(=O)[C@@H]1c2ccccc2C(=O)N(C(C)C)[C@H]1c1ccc(CO)cc1`, the composite z-score in assay [1] was 0.634; in [2] it was -0.0293; in [3], 0.39; in assay [5], -0.346; in assay [6], -0.291; in [7], -0.104. Besides, the composite z-score in assay [8] worked out at 0.115; in assay [9], 0.0487; in assay [10] it was 0.761. Further, the z-score in [4] is 0.555 (inactive).

On to `COC(=O)[C@@]1(Cc2ccc(OC)cc2)[C@H]2c3cc(C(=O)N(C)C)n(Cc4ccc(C)o4)c3C[C@H]2CN1C(=O)c1ccccc1`, for which the composite z-score in assay [1] was 1.34; in assay [2], 0.766; in assay [3] it was 0.923; in assay [5], 0.251; in assay [6], 1.18; in assay [7], -0.102. Besides, the composite z-score in assay [8] was 0.514; in assay [9], -0.716; in assay [10], 0.861. The z-score in assay [4] is 4.83 (inactive).

Take `COc1ccc(C#Cc2ccc3c(c2)[C@]2(C(=O)N3)[C@H](C(=O)O)[C@H]3C(=O)O[C@H](c4ccccc4)[C@H](c4ccccc4)N3[C@@H]2c2ccc(O)cc2)cc1`: the composite z-score in assay [1] was 1.52; in assay [2], 0.734; in [3], 0.681; in assay [5] it was -0.054; in assay [6] it was -0.352; in [7], -0.165. Moreover, the values for the composite z-score in assay [8], in assay [9] and in assay [10] were -0.382, -0.603 and 0.0045, respectively. Further, the z-score in assay [4] was -0.264 (inactive).

As to `CCCC[C@@H](O)C1=C(COC)C[C@H]2C(=O)N(C)C(=O)[C@H]2[C@H]1CO`, the composite z-score in assay [1] is 0.0237; in [2] it was -0.491; in [3], -0.532; in assay [5] it was 0.0965; in assay [6] it was -0.0596; in assay [7] it was -0.0915. Also, the composite z-score in [8] came to 0.344; in assay [9], 0.339; in assay [10], 0.581. In addition, in assay [4], the z-score was -0.857 (inactive).

With `CC(C)c1ccc(NN2C(C(O)c3ccc(C#N)cc3)C=CC3C(=O)N(c4ccccc4)C(=O)C32)cc1` (stereo not given), the composite z-score in assay [1] was 1.28; in assay [2], 0.935; in [3], 0.836; in assay [5], 0.98; in assay [6] it was 0.888; in assay [7], 0.397. Moreover, the composite z-score in [8] is 1.24; in assay [9], -0.103; in [10], 1. In addition, the z-score in assay [4] is 0.44 (inactive).

For `CN1C(=O)C2C=CC(C(O)c3cccn3C)N(Nc3ccc([N+](=O)[O-])cc3[N+](=O)[O-])C2C1=O` (stereo not given), the composite z-score in assay [1] is 0.0859; in [2], 0.821; in assay [3] it was 0.897; in assay [5] it was 0.219; in [6], -0.269; in [7], -0.157. For the same compound, the composite z-score in assay [8] was -0.0164; in assay [9], -0.31; in assay [10], 1.12. In addition, the z-score in [4] is 1.15 (inactive).

Consider `C=C[C@@H](OC)[C@H](OC(=O)Nc1ccc(OC)cc1)c1ccc(O)c(F)c1`, for which the composite z-score in assay [1] is 1.52; in assay [2], -0.515; in assay [3], -0.54; in assay [5] it was -0.076; in assay [6], -0.242; in [7], -0.459. The composite z-score was -0.0891 in [8], 0.171 in assay [9] and 1.07 in [10]. Besides, the z-score in [4] is -0.653 (inactive).

As to `[N-]=[N+]=NCc1ccccc1C[C@@]1(C(N)=O)N=C(c2ccc(OCCCO)cc2)O[C@@H]1c1ccccc1`, the composite z-score in assay [1] is 1.15; in assay [2] it was 0.67; in assay [3], 1.04; in assay [5] it was 0.001; in assay [6], -0.238; in [7], -0.892. Further, the composite z-score in assay [8] was -0.443; in assay [9], -1.38; in assay [10], 0.389. Moreover, in assay [4], the z-score is -1.01 (inactive).

As for `[N-]=[N+]=Nc1ccccc1C[C@@]1(C(=O)N2CCOCC2)N=C(c2ccc(OCCCO)cc2)O[C@@H]1c1ccccc1`, the composite z-score in [1] stood at 0.816; in [2] it was 1.46; in assay [3], 0.59; in assay [5], 1.36; in assay [6], 1.31; in [7], 0.577. The composite z-score was 1.25 in [8], -0.0771 in [9] and -0.431 in assay [10]. Further, the z-score in [4] was -0.818 (inactive).

On to `COc1cccc(C)c1NC(=O)O[C@H]1[C@H](OC(=O)Nc2ccccc2-c2ccccc2)[C@H](OC(=O)Nc2ccccc2-c2ccccc2)[C@@H](OC)O[C@@H]1CO`, for which the composite z-score in [1] came out at 0.861; in assay [2], 0.796; in [3] it was 0.549; in assay [5], 1.18; in assay [6] it was 1.33; in assay [7], 0.649. The composite z-score was 1.3 in assay [8], 0.717 in assay [9] and 0.729 in assay [10]. Further, the z-score in assay [4] is 0.118 (inactive).

On to `COc1ccc(CCNC(=O)[C@@]2(Cc3ccccc3I)c3ccccc3C(=O)N(C3CCCCC3)[C@H]2c2ccc(CO)cc2)cc1`, for which the composite z-score in [1] is 1.41; in assay [2], 0.0563; in assay [3] it was 0.58; in assay [5], -0.277; in [6], 0.302; in assay [7] it was -0.354. In addition, the composite z-score in assay [8] is 0.123; in assay [9], -0.41; in [10] it was 0.272. For the same compound, the z-score in assay [4] is -1.17 (inactive).
